Assay results published in the supplement of paper PMC7366291.
Where a name gives a salt, the structure may show the parent alone. ± gives the standard deviation or the standard deviation of the averaged measurements.

Experiments:
Details in all cases: 25 µM; exposure: 24-48 hpf
[1] = test system: Danio rerio Tg(wt1b:EGFP) embryo, pronephros; assay: glomerular separation, fold change vs DMSO control; higher = glomeruli further apart (abnormal)
Procedure, shortened: (§1)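 Distances and angles describing the pronephros were computed by a Fiji macro from 16 reference points set manually on maximum projections of dorsal images. These images came from dechorionated Tg(wt1b:EGFP) zebrafish embryos held in agarose-filled 96-well plates after exposure to 25 μM compound in 0.5% DMSO, in HEPES-buffered E3 with 0.003% PTU, from 24 to 48 hpf at 28.5°C. Any value more than 2 SD from the feature mean was excluded. Features are stated as fold change relative to the mean of same-day DMSO-treated embryos.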

[2] = test system: Danio rerio Tg(wt1b:EGFP) embryo, pronephros; assay: glomerular width (mean of left and right), fold change vs DMSO control; higher = wider glomerulus
Procedure, shortened: as §1

[3] = test system: Danio rerio Tg(wt1b:EGFP) embryo, pronephros; assay: fraction of imaged embryos annotated as normal kidney; higher = less nephrotoxic; extreme values may be limits of the assay
Procedure, shortened: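 The value given is the share of embryos in each treatment scored as having a normal kidney. To obtain it, dechorionated Tg(wt1b:EGFP) zebrafish embryos were treated from 24 to 48 hpf at 28.5°C with 25 μM compound in 0.5% DMSO, in 5 mM HEPES-buffered E3 with 0.003% PTU. Pronephroi were imaged by widefield fluorescence (470 nm, 10 z-slices), and every embryo was annotated by hand from maximum projections.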

[4] = test system: Danio rerio Tg(wt1b:EGFP) embryo, pronephros; assay: pronephric angle neck segment to proximal convoluted tubule (mean of left and right), fold change vs DMSO control; higher = larger pronephric angle
Procedure, shortened: as §1

| Structure (SMILES) | glomerular separation [1] | glomerular width [2] | fraction of imaged embryos annotated as normal kidney [3] | pronephric angle neck segment [4] |
| --- | --- | --- | --- | --- |
| CC(C)NCC(O)c1ccc(O)c(O)c1 (single isomer, unassigned; (-)) [(-)-Isoproterenol hydrochloride] | 0.881 ± 0.24 | 1.033 ± 0.0021 | 0.833 | 1.02 ± 0.021 |
| O=c1n(CCCN2CCN(c3cccc(Cl)c3)CC2)nc2ccccn12 [Trazodone hydrochloride] | 1.2 ± 0.34 | 0.97 ± 0.015 | 1 | 0.997 ± 0.0034 |
| Oc1ncnc2[nH]ncc12 [Allopurinol] | 0.837 ± 0.22 | 0.984 ± 0.018 | 0.75 | 0.9723 ± 0.0072 |
| CC(=O)Oc1ccccc1C(=O)Oc1ccccc1C(=O)O [Acetylsalicylsalicylic acid] | 1.33 ± 0.59 | 0.971 ± 0.085 | 0.833 | 1.017 ± 0.0041 |
| COc1cc2ncnc(Nc3ccc(F)c(Cl)c3)c2cc1OCCCN1CCOCC1 [Gefitinib] | 1.29 ± 0.64 | 0.981 ± 0.034 | 1 | 1.02 ± 0.024 |
| CCc1cc(C(N)=S)ccn1 [Ethionamide] | 0.955 ± 0.39 | 0.97628 ± 0.00041 | 0.75 | 0.96 ± 0.039 |
| C[C@]12CC[C@@H]3c4ccc(O)cc4CC[C@H]3[C@@H]1CC[C@@H]2O [Estradiol-17 beta] | 3.16 ± 1.2 | 0.812 ± 0.069 | 0.167 | 1.29 ± 0.22 |
| CC[N+](C)(C)c1cccc(O)c1 [Edrophonium chloride] | 1.26 ± 0.22 | 1.03 ± 0.026 | 0.833 | 0.876 ± 0.05 |
| O=C(COc1ccc(Cl)cc1)N1CCN(Cc2ccc3c(c2)OCO3)CC1 [Fipexide hydrochloride] | 1.26 ± 0.55 | 0.86 ± 0.031 | 0.75 | 1.24 ± 0.11 |
| O=C(CCCN1CCC(O)(c2ccc(Br)cc2)CC1)c1ccc(F)cc1 [Bromperidol] | 0.878 ± 0.23 | 1.03 ± 0.076 | 1 | 0.974 ± 0.038 |
| CCCN[C@H]1CCc2nc(N)sc2C1 [Pramipexole dihydrochloride] | 0.857 ± 0.44 | 1.03 ± 0.049 | 0.833 | 1.01 ± 0.046 |
| O=C(NCC(O)CO)c1c(I)c(C(=O)NCC(O)CO)c(I)c(N(CCO)C(=O)CO)c1I (stereo unspecified) [Ioversol] | 0.777 ± 0.33 | 1.07 ± 0.063 | 0.833 | 0.9813 ± 0.0048 |
| CCN(CC)CC(=O)Nc1c(C)cccc1C [Lidocaine hydrochloride] | 0.686 ± 0.29 | 1.04 ± 0.015 | 1 | 0.9342 ± 0.0069 |
| Nc1ccn([C@H]2CC[C@@H](CO)O2)c(=O)n1 [Zalcitabine] | 1.08 ± 0.56 | 0.966 ± 0.061 | 0.917 | 0.996 ± 0.015 |
| COc1cnc(NS(=O)(=O)c2ccc(N)cc2)nc1 [Sulfameter] | 0.925 ± 0.34 | 1.01 ± 0.021 | 0.833 | 0.9915 ± 0.0018 |
| NC(=O)c1ncn([C@@H]2O[C@H](CO)[C@@H](O)[C@H]2O)n1 [Ribavirin] | 0.913 ± 0.3 | 0.965 ± 0.025 | 0.75 | 0.985 ± 0.017 |
| CC(C)c1c(C(=O)Nc2ccccc2)c(-c2ccccc2)c(-c2ccc(F)cc2)n1CC[C@@H](O)C[C@@H](O)CC(=O)O [Atorvastatin] | 3.42 ± 1.4 | 0.691 ± 0.032 | 0 | 1.65 ± 0.047 |
| CN(C)CCOC(c1ccccc1)c1ccccc1.Cn1c(=O)c2[nH]c(Cl)nc2n(C)c1=O [Dimenhydrinate] | 1.31 ± 0.54 | 1.05 ± 0.054 | 0.917 | 1.029 ± 0.0072 |
| CCOc1cc(CC(=O)N[C@@H](CC(C)C)c2ccccc2N2CCCCC2)ccc1C(=O)O [Repaglinide] | 1.44 ± 0.91 | 0.943 ± 0.028 | 0.75 | 1.06 ± 0.036 |
| O=C1c2ccccc2S(=O)(=O)N1CCCCN1CCN(c2ncccn2)CC1 [Ipsapirone] | 1.28 ± 0.67 | 0.908 ± 0.038 | 0.917 | 1.054 ± 0.0035 |
| Cc1oncc1C(=O)Nc1ccc(C(F)(F)F)cc1 [Leflunomide] | 2.27 ± 1 | 1.19 ± 0.15 | 0.167 | 1.23 ± 0.054 |
| CN(C)CCc1c[nH]c2ccc(Cn3cncn3)cc12 [Rizatriptan benzoate] | 0.941 ± 0.29 | 1.01 ± 0.025 | 0.5 | 1.02 ± 0.07 |
| COc1ccccc1N1CCN(CCCCNC(=O)c2ccc3ccccc3c2)CC1 | 0.691 ± 0.17 | 1.02 ± 0.049 | 0.917 | 0.969 ± 0.018 |
| CC(=O)[C@@]12O[C@](C)(c3ccccc3)O[C@@H]1C[C@H]1[C@@H]3CCC4=CC(=O)CC[C@]4(C)[C@H]3CC[C@@]12C [Algestone acetophenide] | 1.76 ± 0.84 | 1.05 ± 0.047 | 0.5 | 1.02 ± 0.048 |
| CCCCc1nc(Cl)c(CO)n1Cc1ccc(-c2ccccc2-c2nnn[nH]2)cc1 [Losartan] | 0.969 ± 0.39 | 0.9444 ± 0.0062 | 0.75 | 1.04 ± 0.044 |
| Nc1cc(-c2ccncc2)c[nH]c1=O [Amrinone] | 0.609 ± 0.23 | 1.01 ± 0.036 | 0.917 | 0.969 ± 0.014 |
| O=C1c2c(O)ccc(O)c2C(=O)c2c(NCCNCCO)ccc(NCCNCCO)c21 [Mitoxantrone dihydrochloride] | 1.13 ± 0.46 | 1.03 ± 0.063 | 0.667 | 1.07 ± 0.1 |
| O=C(N[C@H](CO)[C@H](O)c1ccc([N+](=O)[O-])cc1)C(Cl)Cl [Chloramphenicol] | 1.33 ± 0.57 | 0.954 ± 0.035 | 1 | 0.935 ± 0.052 |
| CN(C)CCCN1c2ccccc2CCc2ccccc21 [Imipramine hydrochloride] | 0.946 ± 0.39 | 1.02 ± 0.14 | 0.75 | 0.996 ± 0.041 |
